# In PubChem BioAssay:
# “And” between values parts separate entries of the source, which are not always exact repeats. Identical values can stand only once. For some assays here: Potency and affinity values are given separately. The source made the active and inactive calls. Cut-off read from the data, not from the text of the source, unless noted: active = parasite load remaining mostly below about 12% (no sharp cut-off); inactive = mostly above about 10%.
# How the values were obtained:
# [1] = blockers of polyQ-driven CASP3 activation – cell-based (AID 1583); conditions: polyglutamine-induced caspase-3 activation, cell assay; stronger effect = higher value;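 tested at 10 µM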
# [2] = yeast 75Q aggregation reduction – 75Q-TubU reporter (AID 1593); conditions: Yeast 75Q polyglutamine aggregation reporter
# [3] = restoration of touch response, mutant HTT neurons – whole organism, C. elegans mechanosensory neurons, N-terminal huntingtin (AID 1599); conditions: C. elegans polyQ-huntingtin mechanosensory neurons, stronger effect = higher value
# [4] = blockers of cytochrome c efflux from mitochondria – biochemical, purified mitochondria (AID 1603); conditions: stronger effect = lower value;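 note: mouse liver mitochondria challenged with calcium chloride; signal normalized to the plate average as 100%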
# [5] = polyglutamine aggregate formation blockers (AID 1604); conditions: polyglutamine-induced protein aggregation inhibition assay; stronger effect = higher value; tested at 2.5 µM
# [6] = glutamate transport activators, MN-1 cells, MN-1 cell line (AID 1612); conditions: MN-1 motor neuron cells, stronger effect = higher value;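 note: tested at 1 µM final; 0% = mean of DMSO vehicle wells on each plate; positive means more glutamate uptake than control and negative means less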
# [7] = GFP-Q80 aggregate reduction, neuronal-like cells, cell-based, NGF-treated PC12, GFPQ80 (AID 1614); conditions: PC12 NGF-treated GFP-polyQ80 inclusion reduction;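 note: lower means fewer inclusions and 0 means no inclusions at all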
# [8] = 75Q-TubH aggregate inhibition, S. cerevisiae, yeast (AID 1616); conditions: S. cerevisiae 75Q-TubH polyglutamine aggregation suppression; stronger effect = higher value
# [9] = P. berghei load reduction in hepatocytes – cell-based, HepG2, luciferase luminescence, HepG2 viability, primary screen (AID 624349);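 note: 100% = mean of DMSO negative control wells on the same plate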; conditions: P. berghei liver stage in HepG2, luciferase luminescence, concentration not given here; parasite load remaining: stronger effect = lower value; viability: measured here: HepG2 viability without parasites
# [10] = EMT-state selective cytotoxicity in co-culture – imaging, PC-3E GFP, TEM4-18 mCherry, primary screen (AID 1345086;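 active = compounds killing one labelled cell type while sparing the other, by normalised counts and ratio limits, not self-fluorescent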;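 for all read-outs here: cells exposed to compound for 72 h before imaging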;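 for red/green cell ratio (normalised): normalised mesenchymal count divided by normalised epithelial count so high means epithelial killing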); conditions: PC-3E GFP / TEM4-18 mCherry co-culture, imaging cell counts, at 1 µM; for red/green cell ratio (normalised): actives lie on both sides, counts scaled to control wells, 1 = unselective
# [11] = viability loss with induced miR-34 in A549 – imaging, A549 dox-inducible miR-34, nuclei and caspase counts, primary screen (AID 1347080;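 active = compounds whose cell count with miR-34 switched on is under 0.7 times the count with it off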); conditions: A549 miR-34 inducible, Hoechst nuclei count, 48 h
# [12] = galactose survival enhancers in mitochondrial complex I cybrids – cell-based, galactose medium, ATP luminescence, primary screen (AID 1645843;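 active = z-score of at least 1.8 in each of two replicates, scored against plate mean and spread of sample wells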;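 note: positive z means more ATP and so rescue of galactose-driven cybrid death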); conditions: complex I mutant cybrid cells, 72 h, stronger effect = higher value
# [13] = measured here: epithelial PC-3E GFP cell survival
# [14] = measured here: mesenchymal TEM4-18 mCherry cell survival
# [15] = stronger effect = lower value, cell number ratio, induced over uninduced
# [16] = measured here: relative caspase fold change +Dox/-Dox
# [17] = measured here: total cells with miR-34 induction, stronger effect = lower value
# [18] = measured here: total cells without miR-34 induction
SMILES,inhibition [1] [%],score [2],rescue above control [3],cytochrome c release ratio [4],inhibition of aggregation [5] [%],glutamate uptake change [6] [%],inclusion score [7],aggregation suppression score [8],parasite load remaining [9],viability [9],red/green cell ratio (normalised) [10],"normalised cell number [10, 13]","normalised cell number [10, 14]","fold change [11, 15]","fold change [11, 16]","cell count [11, 17]","cell count [11, 18]",z-score [12]
CN1C2CC[C@@H]1CC(OC(=O)[C@H](CO)c1ccccc1)C2 (some centres undefined),10,1.23,0.71,1.28,89.7,-13.3,2,1.46,85.7% (inactive) and 75.8% (inactive),72.7% and 94.9%,0.96 (inactive),1.11,1.07,0.837 (inactive),0.536,10500,12600,–
CCC[C@@H]1C[C@@H](C(=O)N[C@H]([C@H]2O[C@H](SC)[C@H](O)[C@@H](O)[C@H]2O)[C@H](C)O)N(C)C1,3.68,1.23,8.96,0.99,67.6,-19.8,2,1.16,81.5% (inactive) and 50.6% (inactive),72.6% and 86.3%,1.04 (inactive),1.09,1.13,0.939 (inactive),2.92,11900,12700,–
CCCC1O[C@@H]2CC3C4CCC5=CC(=O)C=CC5(C)C4[C@@H](O)CC3(C)[C@]2(C(=O)CO)O1 (some centres undefined),18.7,1.33,-3.37,1.5,69.2,-4.39,2,1.53,34.5% (inactive) and 13.1% (inactive),88.8%,1.29 (inactive),0.99,1.27,0.872 (inactive),1.29,6800,7800,–
CO[C@H]1/C=C/O[C@@]2(C)Oc3c(C)c(O)c4c(O)c(c(C=NN5CCN(C)CC5)c(O)c4c3C2=O)NC(=O)/C(C)=C\C=C\C(C)[C@H](O)[C@@H](C)[C@@H](O)[C@@H](C)[C@@H](OC(C)=O)[C@@H]1C (some centres undefined),-10.8,1.2,1.38,0.69,83.1,-15.2,2,0.812,73.9% (inactive) and 34.2% (inactive),73.4% and 91.2%,1.06 (inactive),0.87,0.91,0.892 (inactive),3.2,11300,12700,–
CN1C2CC(OC(=O)[C@H](CO)c3ccccc3)C[C@H]1[C@H]1OC21 (some centres undefined),15.1,1.26,6.9,1.03,58.7,1.71,2,1.18,98.3% (inactive) and 40.5% (inactive),76.7% and 88.6%,0.76 (inactive),1.11,0.84,0.977 (inactive),3.37,11400,11600,–
C[C@]12CCC3c4ccc(O)cc4CCC3C1CC[C@@H]2O (some centres undefined),29.2,0.39,6.83,1.24,47.9,35.2,2,0.216,84% (inactive) and 56.6% (inactive),74.3% and 92.5%,1.16 (inactive),1.32,1.53,0.991 (inactive),1.49,11000,11100,–
CC(=O)O[C@]1(C(C)=O)CCC2C3C=C(Cl)C4=CC(=O)[C@@H]5C[C@@H]5[C@]4(C)C3CC[C@@]21C (some centres undefined),22.9,0.66,-6.61,1.14,61,14.6,1,0.413,90.2% (inactive) and 39.4% (inactive),70.9% and 86.5%,0.81 (inactive),1.12,0.91,0.907 (inactive),1.85,11200,12400,–
CC(=O)O[C@]1(C(C)=O)CCC2C3C[C@H](C)C4=CC(=O)CC[C@]4(C)C3CC[C@@]21C (some centres undefined),28.3,0.63,2.76,1.2,59.1,30.6,2.5,0.615,76.4% (inactive) and 20.6% (inactive),71.8% and 85.5%,1.21 (inactive),1.07,1.3,0.945 (inactive),3.26,8680,9190,–
CN(C)CCCO[C@H]1[C@@H](C(O)CO)OC2OC(C)(C)O[C@@H]21 (some centres undefined),13.5,1.28,-9.95,1.02,85.9,-4,2,1.2,121% (inactive) and 48% (inactive),87.2% and 101%,0.97 (inactive),0.98,0.95,0.948 (inactive),2.91,12000,12700,–
CCC(=O)O[C@]1(C(=O)CCl)[C@@H](C)CC2C3CCC4=CC(=O)C=C[C@]4(C)[C@@]3(F)[C@@H](O)C[C@@]21C (some centres undefined),-7.85,0.96,0.61,1.1,51,19.7,2,1.08,202% (inactive) and 73.8% (inactive),86% and 95.6%,1.11 (inactive),1.12,1.25,0.913 (inactive),3.26,7630,8360,–
CCCCCC(=O)O[C@]1(C(C)=O)CCC2C3CCC4=CC(=O)CC[C@]4(C)C3CC[C@@]21C (some centres undefined),18.1,-0.83,-3.14,0.32,35,9.62,–,0.43,13.1% (inactive) and 0.105% (inactive),72.1% and 76.8%,1.01 (inactive),1.08,1.09,0.912 (inactive),1.72,7140,7840,–
C[C@]12CCC(=O)C=C1CCC1C2C(=O)C[C@@]2(C)C1CC[C@]2(O)C(=O)CO (some centres undefined),–,–,–,–,–,–,–,–,–,–,0.7 (inactive),1.3,0.91,0.915 (inactive),1.12,9120,9960,0.345 (inactive)
